Results on 91 compounds are retold here after the supplement of paper PMC9877034.

Structures can show the parent of a compound that is named as a salt. In all, about 1,000 compounds were measured (“cFRET/donor change relative to DMSO, normalised to beta-lapachone positive control (supercomplex I-IV assembly)”: median about 0.18, lowest 2% from about -1 on). This excerpt belongs to a sample that is enriched for the lowest values.

This test relates to C2C12 (NDUFB8-AcGFP / COX8A-DsRed-Monomer FRET reporter). Description: cFRET/donor change relative to DMSO, normalised to beta-lapachone positive control (supercomplex I-IV assembly) (fraction of beta-lapachone effect); higher = more respiratory supercomplex assembly. Particulars: 40 µM; 24 h. Here is the method: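 Cells were treated with 40 uM compound for 24 h and imaged on an IN Cell Analyzer 6000. Corrected FRET was divided by donor signal (cFRET/donor) and measured in two replicate experiments. The score is (mean cFRET/donor of compound - mean DMSO) / (mean beta-lapachone 40 uM - mean DMSO). Compounds flagged for prominent cell death, abnormal morphology or decreased cell number were excluded.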
On to `Cn1ccc2cc3c(cc21)CCN3C(=O)Nc1cccnc1`, for which the cFRET/donor change is -0.716.
For `CC(C)[N+]1(C)[C@@H]2CC[C@H]1C[C@@H](OC(=O)C(CO)c1ccccc1)C2` (stereo partly specified) [Ipratropium bromide] the value was 0.299; for `Cc1ccc(S(=O)(=O)/C=C/C#N)cc1`, 0.324.
For `CN1[C@@H]2CC[C@H]1CC(OC(=O)c1c[nH]c3ccccc13)C2` (stereo partly specified) [3-Tropanyl-indole-3-carboxylate hydrochloride] the value was 0.435.
For `CN1CCc2cc(Cl)c(O)cc2[C@@H](c2ccccc2)C1` the value was 0.549.
Compound `N=c1ccn2c(n1)O[C@H]1[C@H](O)[C@@H](CO)O[C@H]12` [Ancitabine hydrochloride] gave a cFRET/donor change of -0.0397.
Compound `CCN(CC)C(C)CN1c2ccccc2Sc2ccccc21` (stereo unspecified) [Ethopropazine hydrochloride] displayed a cFRET/donor change of -0.00468.
Take `NS(=O)(=O)c1nn2cc(-c3ccccc3)nc2s1`: the cFRET/donor change is -0.298.
The same measure for `COc1ccc2cccc(CCNC(C)=O)c2c1` [Agomelatine]: 0.0655; for `NC(=O)C1=CN(C2OC(COP(=O)(O)OP(=O)(O)OC[C@H]3O[C@@H](n4cnc5c(N)ncnc54)C(OP(=O)(O)O)[C@H]3O)C(O)C2O)C=CC1` (stereo partly drawn) [NADPH tetrasodium]: -0.198.
For `Cn1c(=O)c2[nH]c(C3CCCC3)nc2n(C)c1=O` [8-Cyclopentyl-1,3-dimethylxanthine] the value was 0.158; for `O=CN(O)CCCP(=O)(O)O` [Fosmidomycin sodium salt hydrate], 0.0766.
For `Cc1cc(C)c(/C=C2\C(=O)Nc3ccccc32)[nH]1` the value was -2.59; for `Nc1cc2c(ncn2CCOCP(=O)(O)O)c(=O)[nH]1` [PMEG hydrate], 0.0365; for `Fc1ccc2[nH]c(CN3CCN(c4ccccn4)CC3)cc2c1`, 0.168.
`COC(=O)C(C)(N)Cc1ccc(O)cc1` (racemic) [alpha-Methyl-DL-tyrosine methyl ester hydrochloride] yielded a cFRET/donor change of 0.302.
For `COc1ccc2[nH]c([S@@+]([O-])Cc3ncc(C)c(OC)c3C)nc2c1` [Esomeprazole magnesium dihydrate] the value was 0.951.
Consider `O=c1n(CCCN2CCN(c3cccc(Cl)c3)CC2)nc2ccccn12` [Trazodone hydrochloride], for which the cFRET/donor change worked out at 0.586.
For `CC(N)(Cc1ccc(O)cc1)C(=O)O` (racemic) [DL-alpha-Methyl-p-tyrosine] the value was -0.224.
As to `O=C(Nc1ccc2[nH]ncc2c1)C1CCC1` [Rhodblock 6], the cFRET/donor change is 0.156.
For `O=c1cc(-c2ccccc2)[nH]c2nc(Cl)ccc12` [7-Chloro-4-hydroxy-2-phenyl-1,8-naphthyridine] the value was -1.98.
For `Clc1ccc(C(c2ccccc2Cl)C(Cl)Cl)cc1` (stereo not drawn) [1-(2-Chlorophenyl)-1-(4-chlorophenyl)-2,2-dichloroethane] the value was 0.237.
In turn, `N[C@@H]1[C@H]2CN(c3nc4c(cc3F)c(=O)c(C(=O)O)cn4-c3ccc(F)cc3F)C[C@@H]12` [Trovafloxacin mesylate] registered a cFRET/donor change of 0.3.
`C=C1C(=O)O[C@H]2[C@H]1CC/C(C)=C/CC[C@@]1(C)O[C@@H]21` [Parthenolide] came in with a cFRET/donor change of 0.366.
For the compound `Cn1cnc([N+](=O)[O-])c1Sc1ncnc2[nH]cnc12` [Azathioprine], the cFRET/donor change came to 0.496.
For the compound `NCC=CC(=O)O` (stereo in doubt) [cis-4-Aminocrotonic acid], the cFRET/donor change was 0.532.
As to `Cc1c(-c2ccc(-c3ccccc3F)cc2)nc2ccc(F)cc2c1C(=O)O` [Brequinar sodium salt hydrate], the cFRET/donor change was 0.431.
Take `Nc1ccc(-c2nc3ccc(-c4nc5ccc(N)cc5[nH]4)cc3[nH]2)cc1`: the cFRET/donor change came to -0.494.
As for `Clc1ccc2c(c1)N=C(N1CCNCC1)c1ccccc1N2` [N-Desmethylclozapine], the cFRET/donor change came to 0.316.
For `CC(C)NCC(O)c1ccc(O)c(O)c1` (single isomer, unassigned; (-)) [(-)-Isoproterenol hydrochloride] the value was 0.53; for `CCc1ccc(/C=C2/SC(=S)NC2=O)cc1`, -1.41; for `CC1(C2CCCC2)Cc2cc(OCC(=O)O)c(Cl)c(Cl)c2C1=O` (stereo unspecified), 0.0296.
Take `O=c1ccc2c(OCCCCc3ccccc3)c3ccoc3cc2o1` [Psora-4]: the cFRET/donor change was found to be 0.396.
With `CCN(CC)CCOc1ccc(Nc2ncc3cc(-c4c(Cl)cccc4Cl)c(=O)n(C)c3n2)cc1`, the cFRET/donor change was -5.45.
For `Nc1ccc(CCNc2ncnc3c2ncn3C2OC(CO)C(O)C2O)cc1` (stereo unspecified) [N6-2-(4-Aminophenyl)ethyladenosine] the value was 0.338; for `N=C(N)NCCCCN` [Agmatine sulfate], 0.125; for `CC1=C(C(=O)O)N2C(=O)[C@@H](NC(=O)[C@H](N)c3ccccc3)[C@H]2SC1` [Cephalexin hydrate], 0.038.
`CNC(=O)[C@H]1O[C@@H](n2cnc3c(NCc4ccc(N)cc4)ncnc32)[C@H](O)[C@@H]1O` showed a cFRET/donor change of 0.125.
For `O=C1c2c(O)cc(O)cc2O[C@H](c2ccc(O)c(O)c2)[C@H]1O` (racemic) [(±)-Taxifolin] the value was 0.226; for `O=P(O)(O)C(O)(Cn1ccnc1)P(=O)(O)O` [Zoledronic acid monohydrate], 0.239.
The same measure for `N[C@@H](CCCC(=O)O)C(=O)O` [L-2-aminoadipic acid]: -0.139; for `NS(=O)(=O)c1ccc(-n2nc(C(F)(F)F)cc2-c2ccc(Cl)cc2)cc1`: 0.219.
The same measure for `NCCC[C@](N)(C(=O)O)C(F)F` (racemic) [DL-alpha-Difluoromethylornithine hydrochloride]: 0.232; for `O=C(NOCC1CC1)c1cc(Br)c(F)c(F)c1Nc1ccc(I)cc1Cl`: 0.176; for `CN(C)C(=O)[C@H](O)[C@H](Cc1ccccc1)NC(=O)c1cc2cc(Cl)ccc2[nH]1`: 0.332.
With `CN1C2CCCC1CC(NC(=O)c1nn(C)c3ccccc13)C2` (stereo not drawn) [Granisetron hydrochloride], the cFRET/donor change was determined as 0.333.
The same measure for `C[C@]12CC[C@@H]3c4ccc(O)cc4C[C@@H](CCCCCCCCC[S+]([O-])CCCC(F)(F)C(F)(F)F)[C@H]3[C@@H]1CC[C@@H]2O` (stereo partly specified) [Fulvestrant]: 0.0846.
For `CCCCCCCCCCCCCCCCCCN(CCCCCCCCCCCCCCCCCC)CCCN(CCO)CCO` [Avridine] the value was 0.401.
As to `Cn1c(=O)c2[nH]c(-c3ccc(S(=O)(=O)O)cc3)nc2n(C)c1=O` [8-(p-Sulfophenyl)theophylline], the cFRET/donor change was 0.086.
The same measure for `NC(N)=NCc1cccc(I)c1` [m-Iodobenzylguanidine hemisulfate]: -0.0455; for `COc1ccc(Br)cc1S(=O)(=O)NC(=O)/C=C/c1ccccc1Cc1ccc2ccccc2c1`: 0.583.
For `CN1CCC[C@@H]1Cc1c[nH]c2ccc(CCS(=O)(=O)c3ccccc3)cc12` [Eletriptan hydrobromide] the value was 0.314; for `C[C@@H](O)[C@H]1C(=O)N2C(C(=O)O)=C(SCCNC=N)C[C@H]12` [Imipenem monohydrate], 0.461; for `CCCCC1(C2CCCC2)Cc2cc(OCC(=O)O)c(Cl)c(Cl)c2C1=O` (stereo in doubt) [R(+)-Butylindazone], 0.322.
For `CN(C)C[C@H](O)Cn1c2ccc(Br)cc2c2cc(Br)ccc21` (racemic) [Wiskostatin] the value was 0.951; for `C=C1C[C@@]23CC[C@H]4[C@@](C)(CCC[C@@]4(C)C(=O)O[C@@H]4O[C@H](CO)[C@@H](O)[C@H](O)[C@H]4O)[C@@H]2CC[C@]1(O[C@@H]1O[C@H](CO)[C@@H](O)[C@H](O)[C@H]1O[C@@H]1O[C@H](CO)[C@@H](O)[C@H](O)[C@H]1O)C3` [Stevioside], 0.0782.
Turning to `CC(C)(C)NC(=O)[C@@H]1CN(Cc2cccnc2)CCN1C[C@@H](O)C[C@@H](Cc1ccccc1)C(=O)N[C@H]1c2ccccc2C[C@H]1O` [Indinavir sulfate salt hydrate], the cFRET/donor change was found to be 0.0944.
The same measure for `N#CC(=C(/N)Sc1ccccc1N)/C(C#N)=C(/N)Sc1ccccc1N`: 1.14; for `Nc1nc2c(c(=O)[nH]1)C[C@@H](CCc1ccc(C(=O)N[C@@H](CCC(=O)O)C(=O)O)cc1)CN2` [Lometrexol hydrate]: -0.284.
The same measure for `Cc1nc(C#Cc2cccnc2)cs1` [MTEP hydrochloride]: 0.691.
For `CC[C@H]1OC(=O)[C@H](C)[C@@H](O[C@H]2C[C@@](C)(OC)[C@@H](O)[C@H](C)O2)[C@H](C)[C@@H](O[C@@H]2O[C@H](C)C[C@H](NC)[C@H]2O)[C@](C)(O)C[C@@H](C)CN(C)[C@H](C)[C@@H](O)[C@]1(C)O` the value was 0.325; for `OCCN1CCN(CCCN2c3ccccc3Sc3ccc(Cl)cc32)CC1` [Perphenazine], 0.48; for `Cn1c(=O)c2[nH]c(-c3ccccc3)nc2n(C)c1=O` [1,3-Dimethyl-8-phenylxanthine], -1.5.
In turn, `NCCS(=O)(=O)O` [Taurine] displayed a cFRET/donor change of -0.02.
In turn, `CN1Cc2c(N)cccc2C(c2ccccc2)C1` (stereo unspecified) [Nomifensine maleate] had a cFRET/donor change of -0.996.
The same measure for `COc1ccc(C2(O)OC(=O)C(c3ccc4c(c3)OCO4)=C2Cc2cc(OC)c(OC)c(OC)c2)cc1` (stereo unspecified): 0.173; for `Cc1cc(NC2CCCCC2)nc(-n2nc(C)cc2C)n1`: 0.569; for `C=CC1=C(C)c2cc3[nH]c(cc4nc(cc5[nH]c(cc1n2)c(C)c5CCC(=O)O)C(CCC(=O)O)=C4C)c(C)c3C=C` [Protoporphyrin IX disodium]: 3.12.
Compound `NC(=S)c1ccc[n+]([C@@H]2O[C@@H](COP(=O)([O-])OP(=O)(O)OC[C@H]3O[C@@H](n4cnc5c(N)ncnc54)C(OP(=O)(O)O)[C@H]3O)C(O)C2O)c1` (stereo partly drawn) [Thio-NADP sodium] had a cFRET/donor change of -0.317.
On to `O=C1OC(=O)[C@H]2[C@@H]1[C@@H]1CC[C@H]2O1` [Norcantharidin], for which the cFRET/donor change turned out to be 0.251.
In turn, `O=c1ccc2ccc(O)c(O)c2o1` [Daphnetin] came in with a cFRET/donor change of 0.438.
On to `N=C(N)NC(=O)c1nc(Cl)c(N)nc1N` [Amiloride hydrochloride], for which the cFRET/donor change was found to be -0.0692.
For `C[C@@H](c1ncncc1F)[C@](O)(Cn1cncn1)c1ccc(F)cc1F` [Voriconazole] the value was 0.181.
The same measure for `CC(C)(C=O)Cc1cc(C(C)(C)C)c(O)c(C(C)(C)C)c1`: 0.29.
For `O=C(Nc1cc(C(F)(F)F)cc(C(F)(F)F)c1)Nc1c(Br)cc(Br)cc1-c1nn[nH]n1` the value was 1.37; for `CC(C(O)c1ccc(O)cc1)N1CCC(Cc2ccccc2)CC1` (stereo not drawn) [Ifenprodil tartrate], 0.529; for `CC(NCCc1ccc(O)cc1)C(O)c1ccc(O)cc1` (stereo unspecified) [Ritodrine hydrochloride], -0.0849.
For `CCOC(=O)[N-]c1c[n+](N2CCOCC2)no1` [Molsidomine], the cFRET/donor change worked out at 0.0144.
For `CC(C)(C)c1cc(/C=C(\C#N)C(N)=S)cc(C(C)(C)C)c1O` [Tyrphostin AG 879] the value was -2.01; for `O=c1c(O)c(-c2ccc(O)cc2O)oc2cc(O)cc(O)c12` [Morin], -3.25.
For `OC[C@H]1O[C@@H](n2cnc3c(N[C@H]4CCC[C@@H]4O)ncnc32)[C@H](O)[C@@H]1O` the value was 0.476.
In turn, `Cc1[nH]c(=O)c(C#N)cc1-c1ccc2nccn2c1` [Olprinone hydrochloride] displayed a cFRET/donor change of 0.211.
For `O=C(O)/C=C/c1cnc[nH]1` [4-Imidazoleacrylic acid] the value was 0.18.
In turn, `CCN(CC)CCCCNc1ncc2cc(-c3c(Cl)cccc3Cl)c(NC(=O)NC(C)(C)C)nc2n1` had a cFRET/donor change of 0.403.
Consider `O=C1N=C(O)NC1(c1ccccc1)c1ccccc1` [Phenytoin sodium], for which the cFRET/donor change turned out to be 0.149.
For the compound `CCCCCc1ccc(/C=C/C(=O)Nc2cc(Cl)ccc2C(=O)O)cc1`, the cFRET/donor change is 0.0865.
Regarding `Clc1ccc(N2CCN(Cc3cc4ccccn4n3)CC2)cc1`, the cFRET/donor change was found to be 0.359.
For `O=C1CCCC(=O)C1C(=O)c1ccc(C(F)(F)F)cc1[N+](=O)[O-]` [Nitisinone] the value was 0.0147; for `COc1cc2nc(N3CCCN(C)CC3)nc(NC3CCN(Cc4ccccc4)CC3)c2cc1OC`, 0.186.
`NC(N)=NC(=O)c1nc(Cl)c(N2CCCCCC2)nc1N` [5-(N,N-hexamethylene)amiloride] displayed a cFRET/donor change of 0.351.
`O=c1[nH]c(=O)n(C2CCCO2)cc1F` (stereo unspecified) [Tegafur] showed a cFRET/donor change of 0.268.
